Pf growth 96h: P. falciparum growth inhibition at 96 hour, primary screen for plastid delayed-death inhibitors; P. falciparum luciferase reporter growth, 96 h; Potency, µM (doses to about 28.7 µM), for inactives: at the top dose activity change, negative = inhibition, actives largely listed as inhibitors; 6.9% of 320,000 active; further: potency means the concentration at half of the fitted maximal effect; on the % scale 0 is the no-effect control and ±100 the full control effect
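Delayed-death screen, second-generation endpoint: infected erythrocytes, 2% hematocrit, 0.05% parasitemia final; 96 hours at 37 C, 5% CO2; luciferase detection reagent; luminescence decrease equals reduced growth.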
Giardia FBPA inh: inhibitors of Giardia lamblia fructose-1,6-bisphosphate aldolase; A8B2U2; purified Giardia FBPA; Potency, µM (series often up to 59.6 µM), for inactives: at the top dose activity, negative = inhibition, usual class: inhibitors; 0.71% of 290,000 active; AID 2451; further: potency means the concentration at half of the fitted maximal effect; on the % scale 0 is the no-effect control and ±100 the full control effect; nearly all actives have a fitted effect of over 55% in size
Target sequence (A8B2U2 whole entry, looked up): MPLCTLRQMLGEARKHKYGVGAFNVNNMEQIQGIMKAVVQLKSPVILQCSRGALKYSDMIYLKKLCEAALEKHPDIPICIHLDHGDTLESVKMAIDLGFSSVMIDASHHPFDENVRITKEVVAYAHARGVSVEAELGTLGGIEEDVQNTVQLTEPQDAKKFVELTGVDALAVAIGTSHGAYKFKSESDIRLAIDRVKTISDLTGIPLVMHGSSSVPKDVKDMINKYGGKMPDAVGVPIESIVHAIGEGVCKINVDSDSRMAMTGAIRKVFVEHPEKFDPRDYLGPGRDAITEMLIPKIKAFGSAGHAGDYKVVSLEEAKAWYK
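40 nM FBPA preincubated 10 min at RT with compound (up to 57.5 uM final), then substrate plus GAPDH/TPI/NAD/arsenate coupling and diaphorase/resazurin added. Fluorescence read after 20 min at RT, 525/598 nm.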
Shiga toxin inh: inhibitors of Shiga toxin in Vero cells | 9.2% of 290,000 active | AID 2315 | Vero cells, Shiga toxin protein synthesis inhibition reporter | inhibition, % at 38.7 µM; in the data active means inhibition mostly above about 28%, no sharp cut-off; inactive means mostly below about 43%; further: 0% is about no effect
NS1 inh: inhibitors of influenza NS1 protein function; Potency, µM (top dose mostly 46.1 µM), inactives show top-dose activity, positive = more growth; AID 2326; 0.4% of 270,000 active; calls by dose curve; further: potency means the concentration at half of the fitted maximal effect; actives are rising curves; nearly all actives have a fitted effect of over 50% in size
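Recovery from NS1-induced slow growth read by OD600 in budding yeast switched to galactose assay medium (pH 6.0, -URA) at 1:100 dilution. Compound 23 nl per well; the matching strain lacking NS1 serves as control.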
Pf growth 48h: inhibits P. falciparum growth in the first generation, 48 h | 5.9% of 310,000 active | P. falciparum luciferase growth in erythrocytes, 48 h | Potency, µM (series often up to 28.7 µM), for the others: at the highest dose activity change, negative = inhibition, hits mostly inhibitors; further: potency means the concentration at half of the fitted maximal effect; on the % scale 0 is the no-effect control and ±100 the full control effect
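Firefly luciferase activity from engineered P. falciparum reports growth; inhibitors lower the luminescent signal. Cultures contained 2% hematocrit erythrocytes at 0.1% final parasitemia.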
Cycloheximide cs: counter-screen for Shiga toxin inhibitors: cycloheximide protein synthesis inhibition. cell reporter, cycloheximide protein synthesis inhibition counterscreen. max response, %. 12% of 300,000 active. AID 2314; in the data active means max response mostly above about 13%, no sharp cut-off; inactive means mostly below about 14%; further: read at 38.3 µM for the half of the compounds with a filed dose; 0% is about no effect
* = called active by the depositor; i = inactive; u = inconclusive; x = no result given; + = active, no number; [ ] = remark or other dose. The list is not random: actives were taken first. Their share in the collection is about 21%. Unless noted, the call rests on the fitted dose curve; in most records, active means well fitted curve in the direction sought with a large enough effect; inconclusive means small, poorly fitted or top-dose-only effect, or another doubt; inactive means no such curve, though single readings can be large; an effect the other way counts as inactive or inconclusive.

SMILES	Pf growth 96h	Giardia FBPA inh	Shiga toxin inh	NS1 inh	Pf growth 48h	Cycloheximide cs
CSc1ccc(/C=N/Nc2cccc(C(=O)O)c2)cc1	i	-1%	+	x	483%	92*
CC1CCC(NC(=S)NCCN(C)C)CC1 (stereo unspecified)	38%[5.75 µM]	u	45*	3%	72%	23*
S=C1NC2(CCCCCC2)N=C1c1ccccc1	153%	6%	-10	x	13µM*	4
O=C(O)CC/C=C\C[C@@H]1CO[C@H](c2ccccc2Cl)O[C@@H]1c1ccccc1O	x	19%	x	x	x	x
COc1ccc2nc(NC(=O)CSc3nc4ccccc4o3)sc2c1	u	1%	134*	u	50%	40*
CN(C)c1ncc([N+](=O)[O-])cc1C(F)(F)F	38%	-3%	10	-2%	0.74µM*	5
CCOC(=O)N1CCN(C(=O)C(C)N(c2ccc(Oc3ccccc3)cc2)S(C)(=O)=O)CC1 (stereo unspecified)	u	4%	-2	-27%	12µM*	-1
c1ccc(N2CCN(c3nc4cc5c(cc4s3)OCCO5)CC2)cc1	u	-1%	95*	2%	173%	84*
Cc1csc(NC(=O)CCN2C(=O)c3ccccc3S2(=O)=O)n1	10%	-4%	55*	-10%	11%	16
Cc1ccc(OCCn2nnc3ccccc32)cc1C	u	9%	48*	-27%	97%	45*
CN1C(C(=O)NCc2cccc(C(F)(F)F)c2)CC2Cn3c(nc4cc5ccccc5cc43)C21 (stereo unspecified)	23%	3%	-4	5%	13%	1
COc1ccc(/C=C/C(=O)Nc2cc(C)on2)cc1	8%	15%	107*	-4%	u	42*
CCOc1cc(-c2noc(CCC(=O)NCCc3ccccc3)n2)ccc1OC	2.6µM*	7%	-7	-27%	0%	-3
O=C(CCSc1nc(-c2ccc3c(c2)OCO3)cc(C(F)(F)F)n1)NCc1ccccc1	6%	0%	1	12%	u	-2
Cc1c(O)c2c3c(cccc3c1O)C(=O)N(c1ccccc1)C2=O	10µM*	-5%	-6	-23%	u	-3
Brc1ccccc1-c1nnc(COc2ncnc3ccccc23)o1	-22%	5%	-6	-4%	u	-1
O=C(c1cc2ccccc2[nH]1)N1CCOCC1	38%	7%	+	1%	34%	19*
O=C1N(c2ccccc2C(F)(F)F)O[C@]1(c1ccccc1)C1CCCC1	1.3µM*	x	x	x	1.7µM*	x
Cc1ccc(-n2nnnc2SCC(=O)Nc2cc(C)on2)c(C)c1	u	-3%	-6	17%	-1%	-6
CCCN(CC(=O)Nc1cccc(S(N)(=O)=O)c1)CC(=O)Nc1ccc(F)c(F)c1F	3%	-7%	-1	12%	-1%	-1
Cc1nc(CC(=O)Nc2nccs2)cs1	32%	-13%	-16	-1%	39%	-2
C#CCOn1c(-n2nc(C)cc2C)nc2ccccc2c1=O	u	11%	24	2%	3%	4
NS(=O)(=O)c1cc(C(=O)OCC(=O)N2CCOCC2)ccc1Cl	17%	1%	5	12%	39%	3
CCN(Cc1nc(-c2ccccc2)no1)C(=O)c1ccco1	-5%	x	-6	-3%	14%	1
CCc1ccc(NC(=O)CC2C(=O)Nc3c2c(=O)n(C)c(=O)n3C)cc1 (stereo unspecified)	u	2%	-5	7%	-7%	-8
CN1CCc2c(sc3nc(SCC(=O)N4CCOCC4)nc(N)c23)C1	5%	-13%	20	u	u	-8
C=CCn1cccc(C(=O)Nc2ccc(Cl)cc2)c1=O	111%	1%	64*	-37%	88%	36*
O=C(COc1ccccc1Cl)NCCNC(=O)c1ccncc1	u	1%	-7	-5%	0%	-5

Compound activity: PubChem BioAssay, National Center for Advancing Translational Sciences (NCATS)
